EPAC2 ag: agonists of human EPAC2 (RAPGEF4). Q8WZA2. EPAC2 activation, biochemical qHTS; response scale: 100% = 6.5 mM cAMP response. Potency, µM (series often up to 154 µM), most hits filed as activators. 360,000 compounds, 0.079% hits. AID 720711; also: nearly all actives have a fitted effect of over 50% in size
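Nucleotide exchange monitored as fluorescence drop when BODIPY-GDP leaves Rap1B. Reaction: 100 nM EPAC2, 250 nM RAP1B-BODIPY-GDP, 50 uM GDP, room temperature, kinetic read over 30 min. Activity expressed relative to 6.5 mM cAMP.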
EPAC1 ag: EPAC1 (human) agonism. AID 720707. 360,000 compounds, 0.073% hits. O95398. Potency, µM (series often up to 154 µM), usual class: activators. EPAC1 agonist qHTS, biochemical assay; response scale: 100% = response to 6.5 mM cAMP; also: nearly all actives have a fitted effect of over 60% in size
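Nucleotide exchange assay: 100 nM EPAC1 with 250 nM Rap1B loaded with BODIPY-GDP and 50 uM GDP, room temperature. Fluorescence (480/540 nm) read every 5 min for 30 min; signal change normalized to 6.5 mM cAMP as full agonist.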
USP1 inh: USP1/UAF1 (human) deubiquitinase inhibition; AID 743255; 390,000 compounds, 0.23% hits; recombinant USP1/UAF1, Ub-Rhodamine cleavage fluorescence; O94782; Potency, µM (titrated, usually from 57.1 µM), most hits filed as inhibitors; also: nearly all actives have a fitted effect of over 60% in size
Target sequence (O94782 whole entry, looked up): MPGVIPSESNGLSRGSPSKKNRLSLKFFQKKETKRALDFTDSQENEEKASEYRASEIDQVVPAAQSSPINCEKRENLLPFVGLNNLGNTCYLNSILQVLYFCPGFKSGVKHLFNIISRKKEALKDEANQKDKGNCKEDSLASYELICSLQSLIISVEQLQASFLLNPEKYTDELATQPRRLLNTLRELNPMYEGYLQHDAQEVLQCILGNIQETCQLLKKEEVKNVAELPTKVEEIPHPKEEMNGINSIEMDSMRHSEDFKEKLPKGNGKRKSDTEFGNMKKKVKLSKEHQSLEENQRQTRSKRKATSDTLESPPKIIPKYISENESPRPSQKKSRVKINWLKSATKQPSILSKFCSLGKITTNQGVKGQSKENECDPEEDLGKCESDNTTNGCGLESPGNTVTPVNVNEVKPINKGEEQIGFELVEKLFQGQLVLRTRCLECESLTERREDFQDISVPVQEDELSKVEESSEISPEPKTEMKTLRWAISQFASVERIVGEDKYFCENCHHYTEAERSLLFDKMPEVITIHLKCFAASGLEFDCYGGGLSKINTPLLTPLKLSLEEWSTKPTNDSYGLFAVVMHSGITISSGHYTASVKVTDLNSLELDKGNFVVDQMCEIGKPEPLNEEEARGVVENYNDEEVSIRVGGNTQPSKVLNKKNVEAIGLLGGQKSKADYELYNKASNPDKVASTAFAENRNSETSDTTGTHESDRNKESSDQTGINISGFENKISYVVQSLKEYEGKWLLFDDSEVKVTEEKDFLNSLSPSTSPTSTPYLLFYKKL
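Step one: compound is pinned into 1nM USP1/UAF1 in HEPES pH 7.8 buffer with TCEP. Step two: 15 min room-temperature incubation. Step three: Ub-Rho (150nM final) starts cleavage, tracked by fluorescence over six one-minute reads.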
FBPA coupling cs: counter-screen for Giardia aldolase inhibitors: coupling enzyme system | 290,000 compounds, 0.67% hits | coupling enzyme system counterscreen, AmpLite Red fluorescence | activity change, negative = inhibition, % at 58.2 µM, hits read low; in the data active = activity change below about -30%
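Activity here indicates interference with the coupling reaction, not aldolase inhibition. Compounds at 57.5 uM final met coupling enzymes for 10 min at RT; substrate and AmpLite Red detection followed, with a 525/598 nm fluorescence read after 20 min.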
EPAC1 antagonist: antagonists of human EPAC1; 360,000 compounds, 0.14% hits; Potency, µM (titrated, usually from 115 µM), usual class: inhibitors; EPAC1 GEF assay, Rap1b-BODIPY-GDP exchange fluorescence; O95398; also: nearly all actives have a fitted effect of over 50% in size
EPAC2 antagonist: EPAC2 (human) antagonism | Potency, µM (titrated, usually from 114 µM), hits mostly inhibitors | Q8WZA2 | EPAC2 GEF exchange of Rap1B-BODIPY-GDP, fluorescence | 360,000 compounds, 0.18% hits | AID 720708; also: nearly all actives have a fitted effect of over 45% in size
Each line names hits and unclear results; the compound was inactive in the other large screens; ! = a repeat was not active. In the library only some 0.87% were active in any assay of this set; here they are far more common. Unless noted, calls follow the shape of the dose curve; as a rule, active = well fitted curve in the direction sought with a large enough effect; inconclusive = small, poorly fitted or top-dose-only effect, or another doubt; inactive = no such curve, though single readings can be large; an effect the other way counts as inactive or inconclusive.

Cn1cc(CN2CCC(N3CCNC(=O)CC3)CC2)c(-c2ccccc2F)n1	none
CCN(CC)C(=O)C1CCN(CC2CC=CCC2)CC1 (stereo not given)	none
O=c1c(CO)cc(CO)cc(CO)c1O	none
O=C1NN(c2ccc(Cl)cc2)C(=O)/C1=C\c1ccc(-c2cccc(C(=O)O)c2)o1	USP1 inh inconclusive, EPAC1 antagonist inconclusive
Nc1c2c(=O)[nH]c(O)cc2nn1-c1ccccc1	USP1 inh inconclusive, EPAC1 antagonist 89.1µM (no result: FBPA coupling cs)
O=C(N/N=C1/C(=O)c2cccc3cccc1c23)c1ccc(Cl)cc1	USP1 inh inconclusive
COc1cc(CNC(C)(C)C)ccc1OCC(=O)NC(C)(C)C	none
Oc1sc(C=Nc2ccc(F)cc2)c2ccccc12	USP1 inh 32µM
COc1ccc(OC)c(/C=C/c2nc3ccccc3[nH]c2=O)c1	EPAC2 ag inconclusive, EPAC1 ag 89µM
Cc1cc(C)n(CCOc2ccc(Br)cc2)n1	EPAC2 antagonist 35µM
COc1cc(/C=C/[N+](=O)[O-])ccc1OCc1cccc(C(=O)O)c1	EPAC1 antagonist inconclusive, EPAC2 antagonist 22.4µM
C=CCn1c(C)c(/C=C/c2cc[n+](C)cc2)c2ccccc21	EPAC1 ag inconclusive, USP1 inh 35µM
COc1cc(NC(=O)c2csc(N)n2)cc(C(=O)Nc2cccc(C(F)(F)F)c2)c1	none
COC(=O)CC1Oc2cc3oc4c(c3cc2O1)C(=O)CC(C)(C)C4 (stereo not given)	none (no result: EPAC2 ag, EPAC1 ag, USP1 inh, EPAC1 antagonist, EPAC2 antagonist)
COc1ccc(OC)c(C=Nc2ccccc2-c2nc3ccccc3[nH]2)c1	none
CCOc1cc(CNc2ccc(N3CCCC3)cc2)cc(Cl)c1OC	USP1 inh 28.2µM
CC1(C)CCC2=C(O1)c1ccccc1C(=O)C2=O	FBPA coupling cs -56 (no result: EPAC2 ag, EPAC1 ag, USP1 inh, EPAC1 antagonist, EPAC2 antagonist)
C[n+]1cccc2cccc([O-])c21	EPAC2 ag inconclusive, USP1 inh 6.31µM, FBPA coupling cs -45.1, EPAC2 antagonist inconclusive
CCCN1C(=O)COc2ccc(C(=O)c3ccccc3C(=O)O)cc21	none
CCOC(=O)c1ccc(NCn2c(=O)oc3ccccc32)cc1	USP1 inh 25µM
O=C(O)c1cccc(Cl)n1	none
COc1cc(-c2ccc(Nc3ccccc3C(=O)O)c(OC)c2)ccc1Nc1ccccc1C(=O)O	USP1 inh inconclusive, EPAC1 antagonist 79µM
Cc1ccc(OCC(=O)Nc2sc3c(c2C#N)CC(C)(C)NC3(C)C)cc1	none
N#Cc1ccc(NCCc2ccccn2)c([N+](=O)[O-])c1	none
Cc1oc(C)c(C(N)=O)c1C(N)=O	none
O=C(O)c1ccc(NC2=C/C(=N/S(=O)(=O)c3ccccc3)c3ccccc3C2=O)cc1	USP1 inh 2.8µM, FBPA coupling cs -47, EPAC1 antagonist inconclusive, EPAC2 antagonist inconclusive
COc1cc(/C=N/NC(=O)CSc2cc(C)c(Br)cc2C)ccc1O	none
N#CC1=C2SCN(C3CCCCC3)CN2C(=O)CC1c1c(F)cccc1Cl (stereo not given)	USP1 inh 32µM (no result: EPAC2 ag, EPAC1 ag, FBPA coupling cs, EPAC1 antagonist, EPAC2 antagonist)
CC1C(=O)N2CCCc3cc(S(=O)(=O)NCc4ccc(Cl)cc4)cc1c32 (stereo not given)	USP1 inh inconclusive (no result: FBPA coupling cs)
COc1ccc2nc(SCC(=O)N3CCCCC3)c(C#N)cc2c1	none
O=C(Nc1nccs1)C(NS(=O)(=O)c1ccc(Br)s1)c1ccccc1 (stereo not given)	none
Cc1nc2ccccc2c(=O)n1/N=C/c1ccc2ccccc2c1O	FBPA coupling cs -32.2, EPAC1 antagonist inconclusive
CS(=O)(=O)c1cc([N+](=O)[O-])c(Sc2nc3ccccc3[nH]2)c([N+](=O)[O-])c1	FBPA coupling cs -41
NS(=O)(=O)c1cc(C(=O)NC2CCSc3ccccc32)ccc1Cl (stereo not given)	USP1 inh inconclusive, EPAC1 antagonist 28.2µM, EPAC2 antagonist 35.5µM
CCN1CCc2c(sc(NC(=O)c3ccc(S(=O)(=O)N4CCCCCC4)cc3)c2C(=O)NC)C1	EPAC1 ag 112µM (no result: FBPA coupling cs)
C=CCn1c(O)c(C=Nc2ccc(Cc3ccncc3)cc2)c(=O)[nH]c1=S	none
COc1cc(O)cc(OC)c1OC	FBPA coupling cs -32.5 (no result: EPAC2 ag, EPAC1 ag, USP1 inh, EPAC1 antagonist, EPAC2 antagonist)
COc1cccc(C(=O)N2CCN(Cc3ccccn3)CC2)c1OC	FBPA coupling cs -55
Cc1cc(SCC(=O)NC2CCCCC2)nc2ccccc12	none
COc1ccccc1C(=O)Oc1ccc2c(c1)O/C(=C\c1ccncc1)C2=O	EPAC1 ag 100µM, USP1 inh inconclusive
CCOc1ccccc1NC1c2ccccc2C(=O)N1Cc1ccco1 (stereo not given)	EPAC2 antagonist 16µM
Cc1cccc(C)c1-n1c(C)cc(/C=N\Nc2ccc([N+](=O)[O-])cn2)c1C	EPAC2 ag 3.98µM
CCN(C(=O)CN1CCCCCC1)c1c(N)n(Cc2ccccc2)c(=O)[nH]c1=O	none (no result: FBPA coupling cs)
Cc1ccc2nc(NC(=S)NC(=O)c3ccco3)sc2c1	none
CCc1ccccc1N1CSC2=C(C#N)C(c3cc(OC)c(OC)cc3OC)CC(=O)N2C1 (stereo not given)	FBPA coupling cs -52
CCN(CC)C(=O)Cn1c(=O)n(CCc2ccccc2)c(=O)c2ccccc21	none (no result: EPAC2 ag, EPAC1 ag, FBPA coupling cs, EPAC1 antagonist, EPAC2 antagonist)
COc1cc(C)c2c(c1C=O)Oc1c(c(C)c(O)c3c1C(O)OC3=O)OC2=O (stereo not given)	USP1 inh 15.8µM, EPAC2 antagonist inconclusive
CCCN1CC=C2C(C#N)=C(N)C(C#N)(C#N)C(c3cccc(OC)c3OC)C2C1 (stereo not given)	EPAC1 ag inconclusive, EPAC2 antagonist 22µM
COc1cc(CN2CCNC(=O)C2CC(=O)N2CCCCO2)cc(OC)c1 (stereo not given)	none
CCOC(=O)c1nn(-c2ccc(C)c(C)c2)c(=O)c2c(N)scc12	FBPA coupling cs -49
CCSc1nnc(-c2ccncc2)o1	none (no result: FBPA coupling cs)
O=C1c2ccccc2C(=O)N1/N=C/c1ccc(O)c(O)c1O	USP1 inh inconclusive, FBPA coupling cs -67.6, EPAC1 antagonist inconclusive
CN1CC(=O)N(CC(=O)Nc2ccc(N(C)C)cc2)c2ccccc2C1=O	FBPA coupling cs -42
CCCCn1c(NC(=O)c2ccc(Br)o2)c(S(=O)(=O)c2ccccc2)c2nc3ccccc3nc21	USP1 inh 28µM
Cc1c(C(=O)c2ccc(F)cc2F)c2ccccn2c1CCC#N	FBPA coupling cs -40, EPAC1 antagonist inconclusive
O=C(CSc1nc2ccsc2c(=O)n1CC1CCC(C(=O)O)CC1)c1ccc(Cl)cc1 (stereo not given)	EPAC1 ag inconclusive, EPAC1 antagonist 56µM

Screening data: PubChem, National Center for Advancing Translational Sciences (NCATS)
